The supplement of paper PMC9694430

Legend:
Assay in all cases: thermal shift delta Tm vs DMSO control; higher = stronger stabilization (binding)
Settings in all cases: 12.5 µM; protein concentration 2 µM
LOC_OS04G57630-cb004 = system: LOC_OS04G57630-cb004
Procedure, shortened: (§1)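 Rice kinase domain constructs, made in E. coli and purified, were placed in 96-well plates at 2 μM in 19.5 μl of 100 mM potassium phosphate pH 7.5, 150 mM NaCl, 10% glycerol and 5 × SYPRO Orange, with compound in DMSO. A temperature ramp from 25°C to 95°C at 0.05°C/s was used for differential scanning fluorimetry. The melting temperature shift is a triplicate mean compared with DMSO-only protein, derived from Boltzmann fits.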

LOC_OS05G07850-cb002 = system: LOC_OS05G07850-cb002
Procedure, shortened: as §1

LOC_OS05G16824-cb004 = system: LOC_OS05G16824-cb004
Procedure, shortened: as §1

LOC_OS05G28520-cb001 = system: LOC_OS05G28520-cb001
Procedure, shortened: as §1

LOC_OS05G30820-cb001 = system: LOC_OS05G30820-cb001
Procedure, shortened: as §1

LOC_OS05G43570-cb004 = system: LOC_OS05G43570-cb004
Procedure, shortened: as §1

LOC_OS06G16330-cb003 = system: LOC_OS06G16330-cb003
LOC_OS06G16330-cb003, sequence (as listed by the source): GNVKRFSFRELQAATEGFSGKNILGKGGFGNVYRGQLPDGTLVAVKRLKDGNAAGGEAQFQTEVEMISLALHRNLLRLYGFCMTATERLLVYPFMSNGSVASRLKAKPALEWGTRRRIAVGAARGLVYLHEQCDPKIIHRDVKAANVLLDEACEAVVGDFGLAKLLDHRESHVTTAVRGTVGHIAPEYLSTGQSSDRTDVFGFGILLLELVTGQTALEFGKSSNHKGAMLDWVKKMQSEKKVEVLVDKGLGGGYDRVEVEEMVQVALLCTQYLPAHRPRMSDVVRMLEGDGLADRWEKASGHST
Procedure, shortened: as §1

LOC_OS06G22820-cb001 = system: T1, LOC_OS06G22820-cb001
T1 sequence (whole entry): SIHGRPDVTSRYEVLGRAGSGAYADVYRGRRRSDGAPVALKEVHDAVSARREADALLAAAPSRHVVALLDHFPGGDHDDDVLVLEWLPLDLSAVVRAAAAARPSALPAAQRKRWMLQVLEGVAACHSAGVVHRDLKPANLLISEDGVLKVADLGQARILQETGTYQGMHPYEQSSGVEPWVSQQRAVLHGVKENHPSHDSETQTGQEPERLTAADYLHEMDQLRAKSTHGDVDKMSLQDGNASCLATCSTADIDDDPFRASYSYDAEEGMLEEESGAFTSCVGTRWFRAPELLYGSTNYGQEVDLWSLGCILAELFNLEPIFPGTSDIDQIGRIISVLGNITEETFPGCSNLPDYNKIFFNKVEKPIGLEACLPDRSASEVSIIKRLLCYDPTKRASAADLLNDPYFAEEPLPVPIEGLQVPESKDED
Procedure, shortened: as §1

LOC_OS07G06570-cb004 = system: LOC_OS07G06570-cb004
Procedure, shortened: as §1

LOC_OS07G07230-cb001 = system: LOC_OS07G07230-cb001
Procedure, shortened: as §1
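Further: purified Escherichia coli-expressed rice kinase domain construct.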

| SMILES | thermal shift delta Tm (LOC_OS04G57630-cb004) [°C] | thermal shift delta Tm (LOC_OS05G07850-cb002) [°C] | thermal shift delta Tm (LOC_OS05G16824-cb004) [°C] | thermal shift delta Tm (LOC_OS05G28520-cb001) [°C] | thermal shift delta Tm (LOC_OS05G30820-cb001) [°C] | thermal shift delta Tm (LOC_OS05G43570-cb004) [°C] | thermal shift delta Tm (LOC_OS06G16330-cb003) [°C] | thermal shift delta Tm (LOC_OS06G22820-cb001) [°C] | thermal shift delta Tm (LOC_OS07G06570-cb004) [°C] | thermal shift delta Tm (LOC_OS07G07230-cb001) [°C] |
| --- | --- | --- | --- | --- | --- | --- | --- | --- | --- | --- |
| C[C@@H](NC(=O)c1ncnc(N)c1Cl)c1ncc(C(=O)Nc2cc(C(F)(F)F)c(Cl)cn2)s1 | 0.51 | 4.01 | -2.64 | 1.62 | 0.73 | 0.28 | 0.58 | 0.53 | 1.4 | 0.05 |
| C[C@@H](Nc1cc(F)cc(F)c1)c1cc(C(=O)N(C)C)cc2c(=O)cc(N3CCOCC3)oc12 | 0.46 | -0.67 | -4.22 | 0.89 | 0.53 | 0.2 | -0.67 | 0.43 | 1.06 | 0.35 |
| CC(C)(C)c1cc(NC(=O)Nc2ccc(Oc3ccnc4[nH]c(=O)cnc34)cc2F)n(-c2ccccc2)n1 | 10.3 | 12.5 | 0.62 | 0.57 | 0.39 | 0.48 | 5.36 | 0.49 | 1.22 | -0.1 |
| O=C(NOCC(O)CO)c1cc(Br)c(F)c(F)c1Nc1ccc(I)cc1F (configuration not stated) | 0.44 | 0.69 | 0.91 | 0.42 | 0.68 | 0.96 | 0.65 | 1.13 | 1.14 | -0.63 |
| CCCCCCCCCCCCc1ccc(S(=O)(=O)Nc2nncs2)cc1 | -0.02 | 0.11 | -2.07 | 0.11 | 0.45 | 0.64 | 0.11 | 0.75 | 1.23 | 0.24 |
| CN(C)S(=O)(=O)c1ccc2c(c1)/C(=C/c1cc3c([nH]1)CCCC3)C(=O)N2 | 1.35 | 7.38 | -3.8 | 1.28 | 1.28 | 0.71 | – | 1.01 | 1.01 | 0.86 |
| CC(C)(C)c1ccc(S(=O)(=O)/C=C/C#N)cc1 | 0.92 | 0.97 | – | -0.58 | -0.04 | 0.04 | 0.83 | -0.39 | 0.39 | -0.18 |
| O=C(O)c1cc(O)c2c(c1)[C@@H]([C@H]1c3cc(C(=O)O)cc(O)c3C(=O)c3c(O[C@@H]4O[C@H](CO)[C@@H](O)[C@H](O)[C@H]4O)cccc31)c1cccc(O[C@@H]3O[C@H](CO)[C@@H](O)[C@H](O)[C@H]3O)c1C2=O [Sennoside B] | -0.43 | -1.7 | – | 2.58 | 0.73 | 1.55 | -0.98 | 1.61 | 4.56 | -0.03 |
| Cn1cc(C2=C(c3ccc(Cl)cc3Cl)C(=O)NC2=O)c2ccccc21 | 0.28 | 2.36 | 0.19 | 2.17 | 0.49 | 0.84 | – | 1.02 | 2.2 | 0.68 |
| Cc1ccccc1-n1c(Cn2nc(-c3cccc(O)c3)c3c(N)ncnc32)nc2cccc(C)c2c1=O | – | 0.71 | -1.12 | 0.91 | 0.79 | 0.31 | – | – | – | 1 |
| Cc1cc(O)c2c(c1)C(=O)c1cccc(O)c1C2=O [Chrysophanic Acid] | -0.6 | 1.45 | – | 0.74 | 0.15 | -0.12 | -0.34 | -0.85 | 1.81 | -0.41 |
| Cc1[nH]c(/C=C2\C(=O)Nc3ccc(S(=O)(=O)N(C)c4cccc(Cl)c4)cc32)c(C)c1C(=O)N1CCN(C)CC1 | 0.72 | 9.11 | – | 0.18 | 0.55 | -0.03 | -6.47 | 1 | 0.23 | 0.81 |
| COc1cc(N2CCC(N3CCN(C)CC3)CC2)ccc1Nc1ncnc(Nc2ccccc2S(=O)(=O)C(C)C)n1 | -0.16 | 9.97 | -1.84 | 0.49 | 0.53 | 0.45 | 2.65 | 0.91 | 1.77 | 0.45 |
| CCNC(=O)C#Cc1ccc2c(C(=Nc3ccc(CN(C)C)cc3)c3ccccc3)c(O)[nH]c2c1 | 2.92 | 5.17 | 8.59 | 0.18 | 0.42 | 0.36 | 1.85 | 0.09 | 0.62 | -0.34 |
| CCCNC(=O)Nc1ccc(Oc2ncnc3cc(OC)c(OC)cc23)cc1Cl | 0.94 | 5.45 | -1.66 | -0.19 | 0.49 | 0.07 | 1.43 | 0.78 | 0.73 | 0.03 |
| Cc1nc(Nc2n[nH]c3c2CN(C(=O)N[C@H](CN(C)C)c2ccccc2)C3(C)C)c2sccc2n1 | 0.4 | 1.45 | 5.08 | 2.24 | 0.45 | 1.95 | 0.72 | 2 | 1.67 | 0.02 |
| Nc1ccc(C(=O)Nc2cccc(-c3nc(N4CCOCC4)c4oc5ncccc5c4n3)c2)cn1 | 1.19 | 1.25 | -3.13 | 0.31 | 0.83 | 0.15 | 0.32 | 0.39 | 0.88 | -0.01 |
| Cn1sc(=O)n(Cc2ccccc2)c1=O | -1.01 | -2.47 | 4.99 | 1.84 | 0.45 | 0.04 | – | 0.72 | 0.43 | -0.42 |
| C=CC(=O)N[C@H]1CCOC[C@H]1Nc1ncc2cc(-c3c(Cl)c(OC)cc(OC)c3Cl)ccc2n1 | 0.02 | 0.63 | – | 0.07 | 0 | -0.08 | -0.57 | 0.4 | 0.52 | 0.76 |
| Cc1ncc(CO)c(CO)c1O [Pyridoxine] | -0.04 | 0.43 | – | -0.11 | 0.06 | 0.36 | -0.45 | 0.67 | 1.06 | 0.72 |
